# Assay results: PubChem BioAssay (NCATS)
# Several values for one entry are separate records, joined by “and”; a condition that tells them apart may be missing. Equal values may be shown once. Records with an inconclusive call do not appear. Where a call stands in place of a potency, no number is given. Activity calls are given as the source filed them. Unless noted, the call rests on the fitted dose curve.
# Assays:
# [1] = qHTS assay for small molecule antagonists of peroxisome proliferator-activated receptor delta signaling (AID 588535; active means well fitted inhibition curve with a large enough effect in the signal ratio, with a control signal flat, not every such curve was filed as active; the % refers to the signal ratio;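 on max response: cells co-treated with a PPAR-delta agonist as stimulator during compound exposure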); conditions: HEK293T PPARd-UAS-bla, beta-lactamase FRET ratio, 18 h; 460 nm channel
# Method in brief: (§1)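 Reporter: UAS-bla under PPAR-delta response element, HEK293T host. Medium: 2% charcoal/dextran FBS. Dosing: titration, 18 hrs, 37 C. Detection: CCF4, 2 hrs RT, 405 ex/460 and 530 em.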
# [2] = molecular target: Peroxisome proliferator-activated receptor delta (Homo sapiens) (UniProt Q03181); assay: as above
# Method in brief: as §1
# [3] = molecular target: Vitamin D3 receptor (Homo sapiens) (UniProt P11473); assay: qHTS assay for small molecule antagonists of vitamin D receptor signaling (AID 588541);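 further: receptor activated by calcitriol during compound treatment; series mostly up to about 77 µM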
# Method in brief: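 VDR-UAS-bla HEK293T cells (2000/well, 2% charcoal-stripped FBS) were treated with titrated compounds plus 1-alpha,25-dihydroxyvitamin D3 (50 nM or 3 nM final) for 16 h at 37 C. CCF4 beta-lactamase fluorescence was read; Hill fits gave IC50.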
# [4] = qHTS assay for small molecule activators of the nuclear factor-kappa B (NF-kB) signaling pathway (AID 651749; active means well fitted activation curve with a large enough effect in the signal ratio; the % refers to the signal ratio; further: series mostly up to about 77 µM); conditions: NF-kB-bla ME-180 cells, beta-lactamase FRET ratio, 16 h; activation: stronger effect = higher value
# Method in brief: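 Screening used 2,000 ME-180 reporter cells per well exposed to pinned compound (23 nL) or DMSO; after 16 hr at 37C, beta-lactamase expression under NF-kB control was assessed through FRET.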
# [5] = molecular target: Androgen receptor (Homo sapiens) (UniProt P10275); assay: qHTS assay for small molecule agonists of androgen receptor signaling (AID 588515; active means well fitted curve in the direction sought with a large enough effect in the signal ratio, with a control signal flat; the % refers to the signal ratio); conditions: AR-UAS-bla HEK293, beta-lactamase ratio, agonist 16 h; stronger effect = higher value
# Method in brief: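 EC50 and efficacy came from Hill fits of titrations (up to 92 uM) normalized to 30 nM R1881 as 100% and DMSO as 0%. Compound exposure was 16 h at 37 C on AR-UAS-bla HEK293 cells, with a 405/460/530 nm CCF4 fluorescence read.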
# [6] = molecular target: Androgen receptor (Homo sapiens) (UniProt P10275); assay: qHTS assay for small molecule antagonists of androgen receptor signaling (AID 588516; active means well fitted curve in the direction sought with a large enough effect in the signal ratio, with a control signal flat, not every such curve was filed as active; the % refers to the signal ratio)
# Method in brief: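 Cells were plated and incubated 5 h, compounds added in titration, then R1881 (10 nM final) as agonist. After 16 h at 37 C, CCF4 substrate was loaded for 2 h at room temperature and fluorescence measured.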
# [7] = molecular target: Peroxisome proliferator-activated receptor gamma (Homo sapiens) (UniProt P37231); assay: qHTS assay for small molecule antagonists of peroxisome proliferator-activated receptor gamma signaling (AID 588537; active means well fitted inhibition curve with a large enough effect in the signal ratio, with a control signal flat, not every such curve was filed as active; the % refers to the signal ratio;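 further: reporter cells co-stimulated with 50 nM rosiglitazone agonist during compound treatment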)
# Method in brief: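 We seeded GeneBLAzer HEK293 reporter cells at 3000 per well, allowed 6-6.5 h attachment at 37 C, then co-treated with test compound titrations and 50 nM rosiglitazone overnight (16 h). Inhibition was quantified from 460/530 nm emission ratios.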
# [8] = molecular target: Bile acid receptor (Homo sapiens) (UniProt Q96RI1); assay: qHTS assay for small molecule agonists of farnesoid X receptor signaling (AID 588527); conditions: HEK293T FXR-UAS-bla, beta-lactamase ratio, 16 h; activation: stronger effect = higher value; further: series mostly up to about 77 µM
# Method in brief: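 Agonist-mode beta-lactamase reporter in GeneBLAzer FXR-UAS-bla HEK293T cells, titration up to 92 uM, 16 h exposure at 37 C, CCF4 fluorescence. Response scaled to DMSO (0%) and 100 uM chenodeoxycholic acid (100%), then Hill-fitted for EC50 and efficacy.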
# [9] = qHTS assay for small molecule agonists of the antioxidant response element (ARE) signaling pathway (AID 651741; active means well fitted activation curve with a large enough effect in the signal ratio; the % refers to the signal ratio; further: potency means the concentration at half of the fitted maximal effect)
# Method in brief: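 Compounds in DMSO are pinned onto HepG2 ARE-bla cells (2,000/well) that were preincubated 5 h; plates stay 16 h at 37 C, then beta-lactamase activity is detected with LiveBLAzer B/G substrate by fluorescence.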
# [10] = qHTS assay for small molecule activators of the human pregnane X receptor (PXR) signaling pathway (AID 720659; call rule not given here)
# [11] = molecular target: Bile acid receptor (Homo sapiens) (UniProt Q96RI1); assay: qHTS assay for small molecule antagonists of farnesoid X receptor signaling (AID 588526)
# Method in brief: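 Concentration-response titrations were fitted to the Hill equation for half-maximal inhibition and maximal response, with data normalised to 50 uM chenodeoxycholic acid and DMSO control wells. Cells: FXR-UAS-bla HEK293T, dialyzed FBS.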
# Peroxisome proliferator-activated receptor gamma (Homo sapiens), sequence (P37231 whole entry, looked up): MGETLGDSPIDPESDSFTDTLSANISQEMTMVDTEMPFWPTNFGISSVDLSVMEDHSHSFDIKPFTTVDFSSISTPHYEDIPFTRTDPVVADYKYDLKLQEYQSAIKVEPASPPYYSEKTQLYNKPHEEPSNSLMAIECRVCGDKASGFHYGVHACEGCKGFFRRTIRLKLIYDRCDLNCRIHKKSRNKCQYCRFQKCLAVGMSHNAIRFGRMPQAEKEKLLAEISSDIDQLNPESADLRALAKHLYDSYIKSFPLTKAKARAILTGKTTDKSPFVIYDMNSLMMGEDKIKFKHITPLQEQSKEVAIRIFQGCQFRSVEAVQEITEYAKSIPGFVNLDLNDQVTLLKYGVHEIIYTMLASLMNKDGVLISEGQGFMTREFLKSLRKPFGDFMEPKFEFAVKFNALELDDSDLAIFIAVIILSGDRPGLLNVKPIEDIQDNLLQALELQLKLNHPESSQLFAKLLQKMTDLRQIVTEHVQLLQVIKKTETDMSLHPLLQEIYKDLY
# Bile acid receptor (Homo sapiens), sequence (Q96RI1 whole entry, looked up): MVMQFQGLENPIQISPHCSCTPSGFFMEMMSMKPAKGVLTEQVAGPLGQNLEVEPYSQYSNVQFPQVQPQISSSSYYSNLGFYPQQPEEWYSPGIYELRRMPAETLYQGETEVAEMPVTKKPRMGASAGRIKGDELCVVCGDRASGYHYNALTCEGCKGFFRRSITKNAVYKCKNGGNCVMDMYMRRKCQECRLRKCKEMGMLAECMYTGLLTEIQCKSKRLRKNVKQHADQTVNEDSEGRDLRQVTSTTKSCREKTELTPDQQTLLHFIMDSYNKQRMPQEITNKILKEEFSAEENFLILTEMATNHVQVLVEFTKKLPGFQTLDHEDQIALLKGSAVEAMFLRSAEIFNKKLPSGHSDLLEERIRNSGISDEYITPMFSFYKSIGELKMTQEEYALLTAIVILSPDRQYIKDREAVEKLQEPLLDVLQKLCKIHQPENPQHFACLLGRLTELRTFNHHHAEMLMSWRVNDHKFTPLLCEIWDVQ
# Androgen receptor (Homo sapiens), sequence (P10275 whole entry, looked up): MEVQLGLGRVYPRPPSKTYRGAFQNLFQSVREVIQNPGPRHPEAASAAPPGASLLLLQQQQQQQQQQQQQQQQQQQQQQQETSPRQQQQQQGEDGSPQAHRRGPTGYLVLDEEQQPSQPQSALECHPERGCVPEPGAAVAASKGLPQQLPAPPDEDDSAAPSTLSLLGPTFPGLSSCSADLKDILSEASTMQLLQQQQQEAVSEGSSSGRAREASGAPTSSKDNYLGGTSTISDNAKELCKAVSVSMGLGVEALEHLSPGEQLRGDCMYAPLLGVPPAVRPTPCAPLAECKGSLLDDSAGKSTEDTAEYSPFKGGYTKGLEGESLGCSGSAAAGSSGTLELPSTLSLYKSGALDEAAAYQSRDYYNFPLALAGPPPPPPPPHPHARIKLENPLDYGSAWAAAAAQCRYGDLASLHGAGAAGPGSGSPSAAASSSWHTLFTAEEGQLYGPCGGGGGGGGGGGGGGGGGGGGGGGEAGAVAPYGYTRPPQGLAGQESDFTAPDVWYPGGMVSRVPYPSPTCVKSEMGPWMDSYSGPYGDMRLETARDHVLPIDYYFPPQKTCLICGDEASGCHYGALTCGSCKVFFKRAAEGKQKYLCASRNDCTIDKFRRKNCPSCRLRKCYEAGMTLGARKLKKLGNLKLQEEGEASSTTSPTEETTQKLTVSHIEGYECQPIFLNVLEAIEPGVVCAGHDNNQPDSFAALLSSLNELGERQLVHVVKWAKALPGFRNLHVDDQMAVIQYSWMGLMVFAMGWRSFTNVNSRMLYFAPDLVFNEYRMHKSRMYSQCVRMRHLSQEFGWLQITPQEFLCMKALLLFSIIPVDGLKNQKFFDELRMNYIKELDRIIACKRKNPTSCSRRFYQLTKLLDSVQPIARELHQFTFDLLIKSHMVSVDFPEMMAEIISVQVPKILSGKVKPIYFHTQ
# Vitamin D3 receptor (Homo sapiens), sequence (P11473 whole entry, looked up): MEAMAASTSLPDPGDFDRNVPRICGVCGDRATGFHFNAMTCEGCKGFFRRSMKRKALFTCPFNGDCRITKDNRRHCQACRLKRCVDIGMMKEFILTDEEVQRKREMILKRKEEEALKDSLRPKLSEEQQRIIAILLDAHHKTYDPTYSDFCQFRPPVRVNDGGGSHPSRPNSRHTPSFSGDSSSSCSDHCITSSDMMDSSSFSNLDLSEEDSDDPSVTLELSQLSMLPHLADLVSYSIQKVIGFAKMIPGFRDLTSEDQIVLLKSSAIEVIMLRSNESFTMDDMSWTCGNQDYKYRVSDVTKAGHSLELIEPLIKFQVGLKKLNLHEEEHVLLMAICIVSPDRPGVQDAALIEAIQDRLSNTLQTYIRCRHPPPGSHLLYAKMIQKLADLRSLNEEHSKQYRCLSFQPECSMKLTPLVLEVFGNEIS
# Peroxisome proliferator-activated receptor delta (Homo sapiens), sequence (Q03181 whole entry, looked up): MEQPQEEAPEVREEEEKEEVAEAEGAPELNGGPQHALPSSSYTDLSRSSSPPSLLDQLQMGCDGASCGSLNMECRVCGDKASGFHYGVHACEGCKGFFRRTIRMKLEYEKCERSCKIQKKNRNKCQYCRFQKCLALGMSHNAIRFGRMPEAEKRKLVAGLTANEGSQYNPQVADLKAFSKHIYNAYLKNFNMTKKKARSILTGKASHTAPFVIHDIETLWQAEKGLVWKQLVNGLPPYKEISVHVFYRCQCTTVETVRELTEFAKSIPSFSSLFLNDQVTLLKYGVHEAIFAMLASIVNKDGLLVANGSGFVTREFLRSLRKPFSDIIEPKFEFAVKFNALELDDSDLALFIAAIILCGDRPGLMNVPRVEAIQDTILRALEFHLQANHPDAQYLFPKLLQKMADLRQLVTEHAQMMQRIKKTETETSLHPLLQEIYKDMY
compound,measurement,setting,value
C=C(C)CN(CC)c1c([N+](=O)[O-])cc(C(F)(F)F)cc1[N+](=O)[O-],max response,[1],5.96%
same,Potency,[2],inactive
same,Potency,[3],inactive
same,activation,[4],-4.66% (inactive)
CCOC1Oc2ccc(OS(C)(=O)=O)cc2C1(C)C (stereo unspecified),activation,[5],-8.07% (inactive)
same,Potency,[6],inactive
same,max response,[1],-8.85%
same,Potency,[2],inactive
same,Potency,[7],inactive
same,Potency,[3],inactive
same,activation,[4],0.657% (inactive)
CCC[CH2][Sn](=[O])[CH2]CCC,activation,[5],0.348% (inactive)
same,Potency,[6],inactive
same,activation,[8],-6.54% (inactive)
same,max response,[1],0.661%
same,Potency,[2],inactive
same,Potency,[3],inactive
same,Potency,[9],inactive
same,activation,[4],-1.97% (inactive)
same,outcome,[10],inactive
CCCCCCCCCCCCC1=C(OC(C)=O)C(=O)c2ccccc2C1=O,activation,[5],-4.72% (inactive)
same,activation,[8],-0.713% (inactive)
same,activation,[4],-0.928% (inactive)
same,outcome,[10],inactive
O=[N+]([O-])c1ccc2ccc3cccc4ccc1c2c34,activation,[5],-12% (inactive)
same,activation,[8],-3.28% (inactive)
same,Potency,[7],inactive
same,Potency,[9],4.33 µM (active)
same,outcome,[10],inactive
CCOP(=S)(OCC)Oc1ccc(S(C)=O)cc1 (stereo unspecified),max response,[1],-64.2%
same,Potency,[2],inactive
same,Potency,[7],inactive
same,Potency,[9],inactive
O=C(NC(=O)c1c(F)cccc1F)Nc1cc(Cl)c(OC(F)(F)C(F)F)c(Cl)c1,activation,[5],7.72% (inactive)
COC(=O)N(C(=O)N1COC2(C(=O)OC)Cc3cc(Cl)ccc3C2=N1)c1ccc(OC(F)(F)F)cc1 (stereo unspecified),max response,[1],21%
same,Potency,[2],inactive
same,Potency,[3],inactive
CC1(C)[C@H](C(=O)O[C@H](C#N)c2cccc(Oc3ccccc3)c2)[C@@H]1C=C(Br)Br,activation,[5],-5.24% (inactive)
same,Potency,[6],inactive
same,max response,[1],6.87%
same,Potency,[2],inactive
CCNc1nc(NC(C)C)nc(SC)n1,activation,[5],-1.4% (inactive)
same,Potency,[6],inactive
same,max response,[1],5.95%
same,Potency,[2],inactive
same,Potency,[7],inactive
same,Potency,[9],inactive
same,activation,[4],-1.51% (inactive)
CCC(C)(C)c1cc(-n2nc3ccccc3n2)c(O)c(C(C)(C)CC)c1,activation,[5],3.42% (inactive)
same,Potency,[6],inactive
same,max response,[1],-9.56%
same,Potency,[2],inactive
same,Potency,[9],30.6 µM (active)
same,activation,[4],-0.182% (inactive)
same,outcome,[10],inactive
N#Cc1cc(I)c(O)c(I)c1,activation,[5],6.03% (inactive)
same,Potency,[6],inactive
same,max response,[1],43.3%
same,Potency,[2],inactive
same,Potency,[3],inactive
same,Potency,[9],30.6 µM (active)
same,outcome,[10],inactive
ClCc1ccccc1Cl,activation,[5],1.96% (inactive)
same,Potency,[6],inactive
same,Potency,[11],inactive
same,activation,[8],-0.339% (inactive)
same,Potency,[7],inactive
same,Potency,[3],inactive
same,outcome,[10],inactive
O=CNC(N1CCN(C(NC=O)C(Cl)(Cl)Cl)CC1)C(Cl)(Cl)Cl (stereo unspecified),activation,[5],14.6% (inactive)
same,max response,[1],26.2%
same,Potency,[2],inactive
same,Potency,[7],inactive
same,Potency,[3],inactive
same,activation,[4],-2.29% (inactive)
CC1(C)CON(Cc2ccccc2Cl)C1=O,max response,[1],23.3%
same,Potency,[2],inactive
same,Potency,[7],inactive
same,Potency,[3],inactive
CCOP(=S)(OCC)SC(CCl)N1C(=O)c2ccccc2C1=O (stereo unspecified),activation,[5],-16.4% (inactive)
same,Potency,[6],inactive
same,max response,[1],51.4%
same,Potency,[2],inactive
same,Potency,[3],inactive
same,Potency,[9],27.3 µM (active)
C=CC(=O)OCC(CC)(COC(=O)C=C)COC(=O)C=C,activation,[5],-16.7% (inactive)
same,Potency,[9],34.4 µM (active)
same,activation,[4],0.162% (inactive)
CCOP(=O)(OCC)OP(=O)(OCC)OCC,activation,[5],5.85% (inactive)
same,Potency,[6],inactive
same,Potency,[11],inactive
same,activation,[8],2.91% (inactive)
same,max response,[1],14.8%
same,Potency,[2],inactive
same,Potency,[7],inactive
same,Potency,[3],inactive
same,Potency,[9],inactive
same,activation,[4],-0.353% (inactive)
ClC1=C(Cl)[C@@]2(Cl)[C@H]3C[C@@H](Cl)[C@H](Cl)[C@H]3[C@@]1(Cl)C2(Cl)Cl,activation,[5],-0.104% (inactive)
same,Potency,[6],inactive
same,activation,[8],-1.23% (inactive)
same,Potency,[3],inactive
same,Potency,[9],24.3 µM (active)
CCNS(=O)(=O)C(F)(F)C(F)(F)C(F)(F)C(F)(F)C(F)(F)C(F)(F)C(F)(F)C(F)(F)F,activation,[5],7.01% (inactive)
same,Potency,[11],inactive
same,max response,[1],-20.7%
same,Potency,[2],inactive
same,Potency,[7],inactive
same,outcome,[10],inactive
Cc1ccccc1CO[C@@H]1C[C@@]2(C(C)C)CC[C@]1(C)O2,activation,[5],-0.477% (inactive)
same,Potency,[6],inactive
same,max response,[1],49.2%
same,Potency,[2],inactive
same,Potency,[7],inactive
same,Potency,[3],inactive
same,Potency,[9],inactive
same,activation,[4],-3.81% (inactive)
O=C1C=CC(=O)c2ccccc21,activation,[5],0.338% (inactive)
same,Potency,[11],inactive
same,activation,[8],-2.25% (inactive)
same,max response,[1],-18.7%
same,Potency,[2],inactive
same,Potency,[7],inactive
same,Potency,[9],54.5 µM (active)
same,activation,[4],-1.33% (inactive)
same,outcome,[10],inactive
CC(C)N1C(=O)N(c2ccccc2)CSC1=NC(C)(C)C,activation,[5],-16.2% (inactive) and -14% (inactive)
same,max response,[1],43.5%
same,Potency,[2],inactive
same,Potency,[7],inactive
same,Potency,[3],inactive
same,Potency,[9],68.6 µM (active) and 61.1 µM (active)
COc1ccc(/C(=C/C(=O)N2CCOCC2)c2ccc(Cl)cc2)cc1OC,activation,[5],-2.83% (inactive)
same,Potency,[6],inactive
same,Potency,[7],inactive
same,Potency,[3],inactive
same,Potency,[9],inactive
same,activation,[4],-1.84% (inactive)
N#CCNC(=O)c1cnccc1C(F)(F)F,activation,[5],4.4% (inactive)
same,Potency,[6],inactive
same,Potency,[11],inactive
same,max response,[1],-20.3%
same,Potency,[2],inactive
same,Potency,[7],inactive
same,Potency,[3],inactive
same,Potency,[9],inactive
same,outcome,[10],inactive
CCCC1COC(Cn2cncn2)(c2ccc(Cl)cc2Cl)O1 (stereo unspecified),activation,[5],-7.53% (inactive) and -11.8% (inactive)
same,Potency,[6],inactive
same,activation,[8],0.69% (inactive)
same,max response,[1],10.7%
same,Potency,[2],inactive
same,Potency,[7],inactive
same,Potency,[3],inactive
same,Potency,[9],54.5 µM (active) and 61.1 µM (active)
same,activation,[4],-0.905% (inactive) and -2.64% (inactive)
